Source: PubChem
HP1b binding inh: HTS for Inhibitors of HP1-beta Chromodomain Interactions with Methylated Histone Tails. Potency, µM (top dose mostly 114 µM), actives largely listed as inhibitors. AlphaScreen HP1-beta / biotin-H3K9me3 peptide binding. AID 540317, 2011. 390,000 compounds, 0.56% hits. Chromobox protein homolog 1 (Homo sapiens), P83916; note: nearly all actives have a fitted effect of over 70% in size
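HP1-beta protein (50 nM final) preincubated 30 min at room temperature with biotinylated H3(1-18)K9me3 peptide (50 nM) in PBS pH 7.4, 0.01% Tween-20, then compound added for 30 min. AlphaScreen streptavidin donor/nickel chelate acceptor beads (10 ug/mL final), 30 min dark, luminescence read.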
PI5P4Ka inh: qHTS for Inhibitors of phosphatidylinositol 5-phosphate 4-kinase (PI5P4K); 330,000 compounds, 1.2% hits; PI5P4Kalpha enzyme, ADP-Glo luminescence, 60 min; active compounds read low; Phosphatidylinositol 5-phosphate 4-kinase type-2 alpha (Homo sapiens), P48426; max response, %; active = max response of -50% or lower; inconclusive = between -30% and -50%; inactive = -30% or higher; note: value at the top dose of about 77 µM
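Compounds were pin-transferred onto PI5P4Kalpha and substrate in HEPES pH 7.4 buffer with EGTA, CHAPS and 5% DMSO. ATP (5 microM final) started the reaction, which ran 60 minutes at room temperature before ADP-Glo detection.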
BAZ2B block: qHTS Assay for Inhibitors of BAZ2B; Potency, µM (doses to about 114 µM), usual class: inhibitors; 360,000 compounds, 4.4% hits; Bromodomain adjacent to zinc finger domain protein 2B (Homo sapiens), Q9UIF8; AID 504333, 2011; AlphaScreen BAZ2B-H3K14Ac peptide displacement; note: nearly all actives have a fitted effect of over 60% in size
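Protein-peptide AlphaScreen: BAZ2B 50 nM, b-H3K14Ac 50 nM, 1x PBS pH 7.4 + 0.01% Tween-20. Preincubation 30 min RT; cpd 30 min RT (top 110 uM); beads 20 min RT, light-protected.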
JMJD2A Tudor inh: qHTS Assay for Inhibitors of JMJD2A-Tudor Domain; Lysine-specific demethylase 4A (Homo sapiens), O75164; AlphaScreen JMJD2A-Tudor / H3K4me3 peptide binding; Potency, µM (series often up to 114 µM), hits mostly inhibitors; 390,000 compounds, 4.4% hits; note: nearly all actives have a fitted effect of over 50% in size
Target sequence (O75164 whole entry, looked up, the tested form may be a part): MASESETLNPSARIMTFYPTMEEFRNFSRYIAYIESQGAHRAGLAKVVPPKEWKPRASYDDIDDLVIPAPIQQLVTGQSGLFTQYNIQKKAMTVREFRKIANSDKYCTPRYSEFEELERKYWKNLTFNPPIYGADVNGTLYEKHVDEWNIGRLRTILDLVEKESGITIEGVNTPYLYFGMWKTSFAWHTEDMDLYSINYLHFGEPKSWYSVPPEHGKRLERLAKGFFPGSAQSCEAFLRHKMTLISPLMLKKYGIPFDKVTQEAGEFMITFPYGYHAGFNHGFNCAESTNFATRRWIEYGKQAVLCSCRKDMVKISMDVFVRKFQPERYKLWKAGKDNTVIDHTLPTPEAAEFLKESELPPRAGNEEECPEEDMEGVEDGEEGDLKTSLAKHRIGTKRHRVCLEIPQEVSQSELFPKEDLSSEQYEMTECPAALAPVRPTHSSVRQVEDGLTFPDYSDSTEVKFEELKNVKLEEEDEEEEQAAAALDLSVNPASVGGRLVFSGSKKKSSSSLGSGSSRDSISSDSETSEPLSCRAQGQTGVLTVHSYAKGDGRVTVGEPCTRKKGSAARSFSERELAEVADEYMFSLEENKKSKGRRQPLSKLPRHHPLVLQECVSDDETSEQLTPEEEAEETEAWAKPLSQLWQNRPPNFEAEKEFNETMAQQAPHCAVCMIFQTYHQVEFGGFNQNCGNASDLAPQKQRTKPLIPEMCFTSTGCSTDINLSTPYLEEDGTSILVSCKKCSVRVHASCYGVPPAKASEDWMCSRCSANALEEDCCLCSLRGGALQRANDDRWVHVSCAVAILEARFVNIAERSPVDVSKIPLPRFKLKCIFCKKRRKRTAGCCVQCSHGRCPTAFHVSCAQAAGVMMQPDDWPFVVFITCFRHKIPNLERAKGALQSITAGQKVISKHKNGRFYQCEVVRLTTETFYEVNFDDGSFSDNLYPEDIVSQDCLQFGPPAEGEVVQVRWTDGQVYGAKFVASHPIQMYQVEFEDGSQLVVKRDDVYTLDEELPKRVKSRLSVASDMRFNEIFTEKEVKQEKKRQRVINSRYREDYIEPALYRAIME
L3MBTL1 inh: qHTS Assay for the Inhibitors of L3MBTL1; 230,000 compounds, 0.66% hits; AlphaScreen L3MBTL1–H3K9me1 peptide binding; Potency, µM (doses to about 57.1 µM), usual class: inhibitors; note: nearly all actives have a fitted effect of over 60% in size
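Read-out is AlphaScreen signal from streptavidin donor and nickel chelate acceptor beads (10 ug/mL final each) bridging L3MBTL1 (50 nM) and biotinylated K9-monomethylated H3(1-15) peptide (75 nM), after 30 min compound exposure at room temperature.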
G9a inh: qHTS Assay for Inhibitors of Histone Lysine Methyltransferase G9a; AID 504332, 2011; Potency, µM (top dose mostly 102 µM), actives largely listed as inhibitors; Histone-lysine N-methyltransferase EHMT2 (Homo sapiens), Q96KQ7; G9a H3K9 monomethylation, AlphaScreen, 2 h; 350,000 compounds, 8.8% hits; note: nearly all actives have a fitted effect of over 75% in size
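AlphaScreen read-out: biotin-H3K9 peptide (500 nM) methylation by 20 nM enzyme with 20 uM SAM, 2 h at room temperature after 15 min compound preincubation; anti-monomethyl H3K9 antibody plus donor/acceptor beads, 10 min dark.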
Numbers stand for hits; 0 = inactive; ? = inconclusive; - = no result shown; [ ] = another dose, or the depositor's remark. Rows were chosen to be rich in hits. Some 11% of all compounds tested hit in one or more screens of this group. Unless noted, calls come from the whole dose curve; as a rule, active = well fitted inhibition curve with a large enough effect; inconclusive = small, poorly fitted or top-dose-only effect; inactive = no such curve, though single readings can be large or run the other way.

SMILES	HP1b binding inh	PI5P4Ka inh	BAZ2B block	JMJD2A Tudor inh	L3MBTL1 inh	G9a inh
O=C(CCN1C(=O)/C(=C/c2ccco2)SC1=S)Nc1ccc(C(=O)O)c(O)c1	50µM	-63	45µM	50µM	-	22µM
CC1(C)CC(=O)c2sc(NS(=O)(=O)c3ccc(Cl)cc3)nc2C1	0	0	?	0	-	35µM
CCOc1ccc(-c2nc(SCC(=O)Nc3ccc(C)c(C)c3)n3[nH]c(=O)cc3n2)cc1	?	-	50µM	50µM	-	0
Cc1cccc(N2C(=O)CC(Sc3nccc(C)n3)C2=O)c1 (stereo not given)	0	0	0	0	0	?
CCC(=O)NCCCNc1nc2c(C)cccc2cc1C#N	0	0	0	0	0	35.5µM
Cc1cc(C)c(/C=C/c2onc(C)c2S(=O)(=O)N2CCC(C(=O)Nc3ccc(Cl)c(C(F)(F)F)c3)CC2)c(C)c1	0	-	0	0	-	0
COc1ccccc1N1CCN(/N=C/c2cccc(Cl)c2)CC1	0	0	?	50µM	0	18µM
O=[N+]([O-])c1cccc(-c2ccc(SCc3cccnc3)nn2)c1	0	0	?	0	0	0
Cc1cc(NS(=O)(=O)c2ccc(N)cc2)nc(C)n1	-	-	-	-	-	0
COc1cc(/C=C/C(=O)Nc2nnc(C(C)(C)C)s2)cc(OC)c1OC	?	0	0	0	0	4.47µM
O=[N+]([O-])c1cccc(S(=O)(=O)Nc2ccc(-c3ccc(N4CCCC4)nn3)cc2)c1	0	0	0	0	0	0
CC(=O)N1CCN(S(=O)(=O)c2ccc(F)c(Cl)c2)CC1	0	0	-	0	0	0
O=C(NC(=S)Nc1ccc2c(c1)OCCO2)c1ccccc1F	0	0	0	0	0	32µM
CC1=C(C(=O)Nc2cccc(C(F)(F)F)c2)C(c2ccccn2)n2ncnc2N1 (stereo not given)	0	-	?	50.1µM	-	20µM
Cc1noc(/C=C/c2ccccc2F)c1S(=O)(=O)N1CCC(C(=O)N2CCOc3ccccc32)CC1	0	-	0	0	-	0
Cc1cccc2cc(C(c3nnnn3Cc3ccc4c(c3)OCO4)N3CCCC3)c(=O)[nH]c12 (stereo not given)	0	0	0	0	0	18µM
CCc1ccc(/C=C2/SC(=S)N(CC(=O)Nc3nc4ccccc4s3)C2=O)cc1	?	0	?	?	0	0[0.501 µM]
COc1cc(/C=C2\C(=O)ON=C2c2ccc(Cl)cc2)ccc1O	?	0	-	?	-	-
CCOC(=O)N1CCC(N2C(=O)c3ccccc3C2Nc2cc(OC)c(OC)c(OC)c2)CC1 (stereo not given)	0	0	0	0	0	?
Cc1cc2n(n1)SC(Nc1ccc(F)c(Cl)c1)N2 (stereo not given)	0	-	0	?	0	1.41µM
Cc1c(C(=O)Nc2ccc(C(C)C)cc2)sc2nc3n(c(=O)c12)CCC3	0	-	0	0	-	0
O=[N+]([O-])c1cccc(-c2csc(Nc3ccccc3)n2)c1	0	0	?	?	0	40µM
O=C(Nc1nc(-c2ccccn2)cs1)C12CC3CC(CC(O)(C3)C1)C2	?	0	14µM	0[11.4 µM]	?	28µM
N=C1S/C(=C\c2ccccc2F)C(=O)N1c1ccc(F)cc1	0	0	0	0	0	0
O=C(O)C1CCCCC1C(=O)Nc1cccc(Br)c1 (stereo not given)	25µM	?	?	25µM	13µM	0[2.33 µM]
SMILES	HP1b binding inh	PI5P4Ka inh	BAZ2B block	JMJD2A Tudor inh	L3MBTL1 inh	G9a inh
COc1ccc2c(c1)c(=O)c(C(=O)c1ccc(F)cc1)cn2CC(=O)Nc1ccc2c(c1)OCCO2	0	-	0	0	-	0
Cc1ccccc1NC(=O)c1cccc(Cn2cc(Br)c([N+](=O)[O-])n2)c1	0	0	0	0	0	0[12.7 µM]
CCOC(=O)c1c(N2C(=O)CC(Sc3ccccc3C(=O)O)C2=O)sc(C)c1C (stereo not given)	0	0	50µM	0	-	-
CCOc1ccccc1N1CCN(C(=O)c2cc3cc(OC)ccc3[nH]2)CC1	0	0	?	?	-	35µM
O=C(/C=C/c1ccc(Cl)cc1Cl)N1CCN(c2ccc([N+](=O)[O-])c(N3CCOCC3)c2)CC1	0	0	?	0	0	?
CC(=O)NC1C(=O)N(CCc2ccccc2)c2ccc(Br)cc21 (stereo not given)	0	0	0	0	-	11µM
OC(COCc1cccs1)CN1CCCCCC1 (stereo not given)	0	0	0	?	0	?
CC(C(=O)NCc1ccccc1)n1ccc2cc(S(=O)(=O)N3CCCC3)ccc21 (stereo not given)	0	-	0	0	-	0
O=C(CSc1nnc2ccccn12)N1CCc2ccccc2C1	0	0	0	0	0	?
CCOC(=O)N1CCC(N2CCN(S(=O)(=O)c3ccc(OC)cc3)CC2)CC1	0	0	0	17.8µM	0	?
CCN(Cc1ccccc1)S(=O)(=O)c1ccc(C(=O)N(CCCN(C)C)c2nc3cc4c(cc3s2)OCCO4)cc1	?	0	35µM	45µM	0	40µM
Cc1ccccc1Cn1c2ccccc2c2cnn(CC(=O)NC(C)CCc3ccccc3)c(=O)c21 (stereo not given)	0	-	0	0	-	0
COc1ccc(CN2CCNC(=O)C2CC(=O)N(C)C2CCCCC2)cc1OC (stereo not given)	-	0	-	-	-	-
CCN(CC)C(=O)C1CCN(Cc2ccc(OCc3ccccc3)cc2)CC1	?	0	?	22µM	0	10µM
Cc1nc2ccc(NC(=O)COc3ccccc3[N+](=O)[O-])cc2s1	0	0	0	0	0	0
COc1ccc(CNc2ccc3c(c2)CCC3)cc1Br	0	0	0	0	-	35µM
CCC(=O)O[C@H]1C(O[C@@H]2C(C)[C@H](O[C@H]3C[C@@](C)(OC)C(O)C(C)O3)C(C)C(=O)OC(CC)[C@@](C)(O)C(O)[C@H](C)C(=O)C(C)C[C@]2(C)O)OC(C)CC1N(C)C (stereo not given in full)	-	-	-	-	-	0[2.33 µM]
Cc1ccc(NC(=O)c2ccco2)c(NC(=O)c2ccccc2)c1	0	0	0	0	-	0
CC1(C(=O)CSc2nc3ccccc3s2)CCC(=O)O1 (stereo not given)	0	0	?	40µM	0	0[12.7 µM]
Cc1ccccc1Cn1c2ccccc2c2cnn(CC(=O)NCCCc3ccccc3)c(=O)c21	0	-	0	0	-	0
O=C1CN(c2ccccc2F)C(=O)CN1c1ccccc1F	0	-	0	0	-	0
COC(=O)c1ccc(NCc2cc(O)ccc2O)cc1O	56.2µM	0	-	8.91µM	-	-
COc1ccccc1C(=O)NC(=O)COC(=O)c1nccnc1N	0	0	-	39.8µM	0	-
COc1ccccc1-n1c(CNC(=O)c2cccs2)n[nH]c1=S	0	0	0	?	-	?
COc1cccc(C2CC(c3cccc(NS(C)(=O)=O)c3)=NN2C(=O)c2ccccc2)c1OC (stereo not given)	0	0	0	0	0	0
O=C1CC(C(=O)Nc2cc(Cl)ccc2Cl)n2ncnc2N1 (stereo not given)	0	0	0	0	0	10µM
